KCNQ2 block = rat KCNQ2 potassium channel inhibitors, primary screen, cell-based, CHO-K1, FluxOR thallium flux, B-score; 20 min; stronger effect = lower value; B-score at 10 µM; 310,000 compounds, 1.1% hits;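 active means fluorescence ratio B-score at most minus 3 library SDs, with starting brightness B-score within 2 library SDs, cut at about -5.5 in these data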
Target sequence (O88943 whole entry, looked up): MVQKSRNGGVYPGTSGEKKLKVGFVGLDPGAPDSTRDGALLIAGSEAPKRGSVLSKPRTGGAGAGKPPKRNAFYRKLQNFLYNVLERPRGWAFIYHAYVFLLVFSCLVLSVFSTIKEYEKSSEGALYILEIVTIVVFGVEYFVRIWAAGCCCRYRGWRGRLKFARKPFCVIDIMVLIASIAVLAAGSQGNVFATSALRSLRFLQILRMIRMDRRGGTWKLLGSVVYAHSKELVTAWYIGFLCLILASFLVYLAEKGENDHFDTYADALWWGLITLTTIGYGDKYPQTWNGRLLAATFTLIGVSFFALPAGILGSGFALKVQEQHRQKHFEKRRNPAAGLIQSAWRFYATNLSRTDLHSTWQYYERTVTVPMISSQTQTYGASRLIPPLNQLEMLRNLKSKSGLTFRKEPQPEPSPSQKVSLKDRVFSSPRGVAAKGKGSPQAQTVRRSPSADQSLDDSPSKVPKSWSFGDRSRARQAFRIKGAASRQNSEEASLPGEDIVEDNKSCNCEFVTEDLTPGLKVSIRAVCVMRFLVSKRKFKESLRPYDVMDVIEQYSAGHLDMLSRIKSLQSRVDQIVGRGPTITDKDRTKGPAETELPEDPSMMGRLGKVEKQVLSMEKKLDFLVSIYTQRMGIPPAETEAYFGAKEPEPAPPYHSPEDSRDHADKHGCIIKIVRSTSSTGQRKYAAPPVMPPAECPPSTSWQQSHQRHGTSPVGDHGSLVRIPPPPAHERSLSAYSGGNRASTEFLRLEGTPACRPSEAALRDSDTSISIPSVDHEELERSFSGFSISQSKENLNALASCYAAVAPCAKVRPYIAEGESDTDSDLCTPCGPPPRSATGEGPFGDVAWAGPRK
KCNQ2 pot = potentiators of rat KCNQ2 potassium channel; CHO-K1 KCNQ2, FluxOR thallium flux fluorescence; stronger effect = higher value; 310,000 compounds, 0.54% hits; B-score at 10 µM; AID 2239, 2010; Potassium voltage-gated channel subfamily KQT member 2 (Rattus norvegicus), O88943;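 active means fluorescence ratio B-score at least 3 SD of library B-scores, with initial fluorescence B-score within 3 of them, cut at about 5.3 in these data; same plate scores as AID 2156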;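 further: B-score of peak minus minimum over baseline fluorescence ratio after K+ and Tl+ stimulus; positive B-score means potentiation of KCNQ2 with more thallium influx and brighter signal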
The depositor's hits bear a star; i = inactive; . = not tested or not shown. A selection: hits, their analogues and other compounds. The true share with any hit is near 1.6%.

SMILES	KCNQ2 block	KCNQ2 pot
O=C(CN1C(=O)N/C(=C\c2ccccc2OCc2ccc(C(=O)O)cc2)C1=O)Nc1ccccc1F	i	0.48
COc1ccc(N2CCN(c3nc4ccccc4n3CC(=O)c3ccccc3)CC2)cc1	-6.3*	-6.3
CCOC(=O)c1ccc(N=c2sc(C(=O)OC)cc(=O)n2Cc2ccc3c(c2)OCO3)cc1	-5.9*	-5.9
Cc1cc(C(=O)Nc2ccc3ccccc3c2)oc1C	i	.
O=C(Nc1ccncc1)Nc1cccc(F)c1	i	.
COc1ccccc1N1CCN(/N=C/C(Cl)=C/c2ccccc2)CC1	i	.
O=C(Nc1ccnn1C1CCN(Cc2ccc(CO)o2)CC1)c1ccccc1	i	0.46
Cc1cc(C)cc(C(=O)O/N=C(\N)c2ccc(Br)cc2)c1	-6.8*	-6.8
O=C(COc1ccccc1)NC(=S)N1CCc2ccccc21	i	10*
Cc1ccc(C(=O)c2ccc(C)cc2)cc1	i	.
COc1ccccc1N1CCN(C(=O)CSc2ccccc2)CC1	i	.
O=C(COC(=O)C12CC3CC(CC(O)(C3)C1)C2)NCCc1ccc(Cl)cc1	i	.
Cc1sc2ncnc(SCC(=O)N3CCCC(C(F)(F)F)C3)c2c1C (stereo not given)	i	.
CC1=NN(C(=O)c2cc(C)nn2C)C(O)(C(F)(F)F)C1 (stereo not given)	i	6*
COc1ccccc1N1CCN(/N=C\c2ccccc2)CC1	i	.
NC(=O)N/N=C/c1coc2ccc3ccccc3c2c1=O	i	1.3
O=C(Nc1cccc(Cl)c1)N1N=CCC1c1ccccc1 (stereo not given)	-6.2*	-6.2
Cc1ccc(NC(=O)N(Cc2ccco2)C(C)c2ccco2)cc1C (stereo not given)	-5.9*	-5.9
CCN(CC)C(=O)/C(=C/c1ccc2c(c1)OCO2)NC(=O)c1ccc(Br)cc1	-5.9*	-5.9
CC1(C)CC(=O)N(c2cc(Cl)ccc2Cl)C(=O)C1	i	0.01
Cc1c(Cl)cccc1-n1c(SCC(=O)NCc2cccs2)nnc1-c1ccncc1	i	0.01
CC1CCN(S(=O)(=O)c2ccc3c(c2)N(CC(=O)NCCN2C(C)CCCC2C)C(=O)CS3)CC1 (stereo not given)	i	.
COC(CNC(=O)[C@H](Cc1ccccc1)N1Cc2ccccc2C1=O)OC	i	.
COc1ccc(-c2cc(=O)oc3c(O)c(O)ccc23)cc1	i	1.4
COc1ccc(Oc2ccc(C(F)(F)F)cc2NC(=O)c2ccc(C)cc2)cc1	-5.6*	-5.6
SMILES	KCNQ2 block	KCNQ2 pot
Cc1ccc(C(=O)OCC(=O)c2c[nH]c3ccccc23)cc1	i	0.98
Cc1ccc(OCC(=O)N/N=C2\CCOc3c(C)cccc32)cc1	-6.8*	-6.8
CCCCCC(=O)Nc1ccc(S(=O)(=O)Nc2nccc(C)n2)cc1	i	.
COc1ccc(NC2CCCN(C(=O)COc3ccc(Cl)cc3C)C2)cc1OC (stereo not given)	-6.1*	-6.1
CN(c1ccccc1C(=O)Nc1cccc([N+](=O)[O-])c1)S(=O)(=O)c1ccccc1	i	.
COc1ccccc1N1CCN(C(=O)c2c(C)cc(=O)oc2C)CC1	i	0.41
O=C(Nc1ccccc1)Nc1nc(-c2ccc(F)cc2)cs1	i	.
Cc1cc(C)c[n+](C(C)C(=O)c2ccc(Cl)cc2)c1 (stereo not given)	i	0.5
O=C(N/N=C\c1ccco1)Nc1cccc(Cl)c1	i	6*
COc1cccc(CNC(=O)CCC2CCCN(C(=O)c3ccoc3)C2)c1 (stereo not given)	i	0.47
Cc1ccc(C)c(Nc2nn3c(=O)c4ccc(C(=O)NCc5cccnc5)cc4nc3s2)c1	i	0.89
Cc1ccc(Cl)cc1N1CCN(C(=S)NCCc2ccccc2)CC1	-5.8*	-5.8
O=C(/C=C/c1ccccc1)N1CCN(c2ccc([N+](=O)[O-])c(N3CCOCC3)c2)CC1	-6.4*	-6.4
CNC(=O)CSCc1cnn(-c2ccccc2)c1-n1cccc1	i	0.39
COc1ccc2oc(CS(=O)c3ccccc3)c(C(=O)O)c2c1 (stereo not given)	i	.
CCCn1c(/C=C/c2ccccc2)nc2ccccc21	-6.1*	-6.1
CC(C#N)(Cc1ccccc1)Nc1ccccc1 (stereo not given)	i	.
Cc1ccccc1-n1cnc2c(sc3nc(N4CCOCC4)c4c(c32)CCCC4)c1=O	i	.
COc1ccc(C(OCC(O)CN(C)C2CCCCC2)c2ccc(OC)cc2)cc1 (stereo not given)	i	.
C=CCn1c(CSCc2ccccc2)nnc1SCC(=O)NCc1ccccc1	-5.5*	-5.5
CC1CCc2c(sc(NC(=O)/C=C/c3cccs3)c2C(=O)O)C1 (stereo not given)	i	4.4
Cc1ccc(SCCNC(=O)/C=C/c2ccc([N+](=O)[O-])cc2)cc1	i	6.2*
Cc1cc(C)n(-c2nc(NCCN(C)C)c3c4c(sc3n2)COC(C)(C)C4)n1	i	1.7
CCOc1ccc(-n2c(SCC(=O)N3CCC(C(=O)O)CC3)nc3ccccc3c2=O)cc1	i	0.43
O=C(N/N=C(\CC(=O)c1cccs1)C(F)(F)F)c1ccncc1	i	0.05
SMILES	KCNQ2 block	KCNQ2 pot
CC(O)CNc1nc2sc3c(c2c(=O)n1Cc1ccco1)CCCCC3 (stereo not given)	i	1
CC(C)c1ccc(NC(=O)[C@H](Cc2c[nH]c3ccccc23)NC(=O)[C@@H]2Cc3ccccc3CN2)cc1	-8.2*	-8.2
Cc1cc(Cl)c(OCCCNCc2ccccc2)c(Br)c1	i	.
CSc1ccccc1NC(=O)C(=O)c1c[nH]c2ccccc12	i	0.07
O=C(NCC(c1cccs1)N1CCOCC1)c1cc([N+](=O)[O-])ccc1Cl (stereo not given)	i	.
CC(C)(C)C1CCC(=O)N(CCSc2ccccc2)CC1 (stereo not given)	i	.
O=C(O)c1cc(-c2cccs2)nn1-c1ccccc1	i	.
CCN(CC(=O)Nc1ccccc1C(F)(F)F)C(=O)c1oc2c(Cl)cccc2c1C	-6.8*	-6.8
CC1Cc2ccccc2N1C(=S)NC(=O)c1ccc(Cl)cc1Cl (stereo not given)	i	21*
CCOc1ccc(OCCOC(=O)C2CCN(S(=O)(=O)c3ccc(C)c(C)c3)CC2)cc1	i	0.99
O=C(NCCCSc1ccccc1)c1cc(Cl)ccc1O	i	.
c1ccc(N2CCOCC2)c(Nc2nc3ccccc3n3cnnc23)c1	-6.3*	-6.3
O=C(NCc1ccc(Cl)cc1)c1noc2c1CCCC2	-6.5*	-6.5
CCN(CC)CC#CCC(O)(c1ccccc1)c1ccccc1	i	.
CN1CCN(C(=O)/C(=C\c2ccccc2)c2ccccc2)CC1	i	1.4
CCOC(=O)C(Cc1ccccc1)C(=O)NCc1cccnc1 (stereo not given)	i	0.94
CCOC(=O)C1CCCN(C(=O)c2cnn3c(C(F)(F)F)cc(-c4ccccc4)nc23)C1 (stereo not given)	i	.
CCc1cc2c(cc3c(=O)n(CC(=O)N4CCN(C)CC4)ncn32)s1	i	.
